HEK cytotox – HEK 293 cell cytotoxicity. HEK 293 viability, ATP luminescence (CellTiter-Glo), 48-72 h. Potency, µM (doses to about 115 µM), most hits filed as inhibitors. 6.6% of 94,000 active. AID 1345083; also: nearly all actives have a fitted effect of over 60% in size
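ATP-coupled CellTiter-Glo luminescence served as viability read-out, recorded 10 min after reagent addition at room temperature. HEK 293 cells, 250 cells/well, had been incubated with pintool-transferred compound for 48 or 72 hr at 37 degree Celsius.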
FLuc inh – Photinus pyralis luciferase inhibition. 2.5% of 76,000 active. Potency, µM (highest dose often 115 µM), usual class: inhibitors. P08659. purified P. pyralis luciferase, luminescence, biochemical; also: nearly all actives have a fitted effect of over 65% in size
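Luminescence read by CCD imaging after purified firefly luciferase (10nM final) was added to substrate buffer holding 10uM D-luciferin and 10uM ATP, pH 7.5, pre-dosed with compound.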
3T3 cytotox – cytotoxic compounds in NIH 3T3 cells | NIH 3T3 viability, CellTiter-Glo ATP luminescence, 48-72 h | 4.3% of 94,000 active | AID 1345082 | Potency, µM (series often up to 96.7 µM), usual class: inhibitors; also: nearly all actives have a fitted effect of over 55% in size
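Mouse fibroblast NIH 3T3 cells, 400 per well, received compound via pintool and were incubated for 48 or 72 hr prior to CellTiter-Glo ATP luminescence measurement.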
hNpr1 antagonist – blocks ANP-stimulated signaling of human Npr1 receptor | P16066 | HEK293 hNpr1 GloSensor cGMP, ANP-stimulated luminescence | Potency, µM (titrated, usually from 46.3 µM), actives largely listed as inhibitors | 1.6% of 76,000 active; calls by dose curve; also: nearly all actives have a fitted effect of over 60% in size
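HEK293 cells stably expressing human Npr1 and cGMP GloSensor pGS-40F, loaded 2 h with 2% GloSensor reagent, given compound 30 min at room temperature. Luminescence read before and 20 min after 0.1 nM hNppA.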
GPT2 inhibitor – GPT2 alanine aminotransferase inhibition | 0.25% of 100,000 active | Recombinant GPT2, coupled pyruvate oxidase/HRP Amplex Red fluorescence | Potency, µM (doses to about 57.7 µM), hits mostly inhibitors | Q8TD30; also: nearly all actives have a fitted effect of over 60% in size
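GPT2 10ng/uL, a-KG 250uM, L-Ala 2mM, HEPES pH7.5 + 0.0001% Tween; 30 min RT. Then Amplex mix (PO/HRP/ThPP), 30 min RT dark, fluorescence. AOA 50uM used as positive control.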
A number is an active result; – = inactive; ? = inconclusive; · = not tested or not shown. A selection: hits, their analogues and other compounds. The true share with any hit is near 10%. Unless noted, calls follow the shape of the dose curve; as a rule, active = well fitted curve in the direction sought with a large enough effect; inconclusive = small, poorly fitted or top-dose-only effect, or another doubt; inactive = no such curve, though single readings can be large; an effect the other way counts as inactive or inconclusive.

SMILES	HEK cytotox	FLuc inh	3T3 cytotox	hNpr1 antagonist	GPT2 inhibitor
COc1ccc(NC(=O)c2ccc3nc(-c4ccncc4)oc3c2)cc1	?	·	–	·	–
C=CCNC(=O)N[C@H]1CCN2C(=O)c3ccc(Cl)cc3NC(=O)[C@@H]2C1	?	–	31.6µM	–	–
CC(C)(O)CCc1ccc(C(=O)NCc2noc(-c3ccco3)n2)cc1	–	–	–	–	–
COc1ccc(-c2cc(N3CCCN(C(=O)C4(c5ccc(OC)cc5)CC4)CC3)n[nH]2)cc1	45µM	–	?	?	?
Cc1ccc(-c2cc3c(=O)n(CC(O)c4ccc(C)c(C)c4)ccn3n2)c(C)c1 (centres undefined)	40µM	–	?	?	–
COc1ccc(Nc2cccc(CN3CCCC(C)(NC(C)=O)C3)c2)cc1 (centres undefined)	?	–	–	–	?
Nc1ncnc2c1c(-c1ccc(Cl)cc1)nn2-c1cccc(-c2cnnn2Cc2cccc(-c3ccccc3)c2)c1	·	·	·	·	–
Cc1cnc(-c2ccccc2)n1CC1CCN(C(=O)c2ccsc2)C1 (centres undefined)	–	·	–	·	–
O=C(NC1CCCC1)N1CCC(C(=O)N2CCC(N3Cc4ccccc4C3=O)CC2)CC1	–	·	–	·	?
Cc1nn(-c2ccccc2)c2c1C(C1CC1)N(C1CCCN(C(=O)c3ccc(F)cc3)C1)C2=O (centres undefined)	32µM	·	?	·	·
COc1cccc(CCC(=O)N2CCC(c3n[nH]c(=O)n3-c3ccccc3)CC2)c1	–	–	–	–	–
CN1C[C@@H](NC(=O)c2ccc(F)cc2)C[C@H]1c1nc(-c2ccc3c(c2)OCO3)no1	79µM	–	?	–	–
Cc1ccc(C2Cn3nnc(C(=O)N4CCC(C(=O)NC(C)c5ccc(F)cc5)CC4)c3CO2)cc1 (centres undefined)	?	35.5µM	?	–	–
O=C1NCc2ccccc2CC12CCCCN2Cc1cnc2ccccc2c1 (centres undefined)	?	·	–	·	–
CC1=C[C@@H](CNC(=O)CC2(CC(=O)O)CCCC2)[C@H](C(C)C)C[C@H]1Cc1nc2ccc(F)cc2[nH]1	–	–	–	–	–
COc1ccccc1-c1cnc2n[nH]c(-c3ccc4c(c3)OCO4)c2n1	35.5µM	–	35.5µM	?	?
CCc1ccc([S+](=O)([O-])c2nnn3c2nc(NCc2ccncc2)c2ccccc23)cc1	?	·	?	·	–
COc1ccc(NC(=O)c2cc3c(N4CCSCC4)nc(C)cn3n2)cc1OC	–	–	–	–	–
Cc1onc(-c2c(Cl)cccc2Cl)c1CC(=O)NCc1ccc(OCC(F)(F)F)nc1	·	·	·	·	–
O=C1[C@@H]2C[C@@H](CN2C2CCC2)Oc2ccccc2N1Cc1ccc(OC(F)(F)F)cc1	70.8µM	–	39.8µM	–	–
O=C1Nc2ccccc2O[C@H]2C[C@@H]1N(Cc1ccc(C(F)(F)F)cc1)C2	70.8µM	–	?	?	?
O=C(C1CCCN(C(=O)C2CC2)C1)N1CCC(c2nc3ncccc3[nH]2)CC1 (centres undefined)	–	·	–	·	–
Cc1ccc(C(=O)NCc2ccnc3[nH]ccc23)cc1	–	?	–	–	–
Cc1noc2c(NC(C)C)cc(-c3cccc(C(F)(F)F)c3)nc12	100µM	–	?	–	–
N#Cc1cccc(NC(=O)N2Cc3[nH]cnc3C[C@H]2c2nc(-c3ccc(Cl)cc3)no2)c1	?	–	79.4µM	–	–
SMILES	HEK cytotox	FLuc inh	3T3 cytotox	hNpr1 antagonist	GPT2 inhibitor
COc1ccc2nc([C@H]3CCN(C4CCCCC4)C3)[nH]c2c1	?	14µM	?	?	–
CSc1ccc(-c2cccc(C(=O)NCC(=O)NC3CC3)c2)cc1	?	·	–	·	–
COc1cccc(-c2cccc(CN3CCCC3C(=O)NCc3cccs3)c2)c1 (centres undefined)	?	·	?	·	–
Cc1noc(C)c1-c1cc(-c2cccc(F)c2)cn2cncc12	?	–	44.7µM	–	–
COc1cc(Nc2nc(-c3ccccc3F)no2)cc(OC)c1OC	31.6µM	?	?	–	–
CC(C)(C)C(=O)Nc1cnc(-c2cccnc2)nc1	–	28.2µM	–	–	–
CCc1cc(=O)n(CC(=O)N2CCN(c3ccc(F)cc3)CC2)c(N2CCOCC2)n1	25.1µM	–	?	–	–
O=C(c1ccc(Br)o1)N1CCCN(c2cc(-c3ccc(Cl)cc3)[nH]n2)CC1	?	–	40µM	?	–
O=C(Nc1cccc(F)c1)c1cc(-c2ccc[nH]2)n[nH]1	–	2.2µM	–	?	–
Cc1ccc(NC(=O)c2nc3sccn3c2-c2ccncc2)cc1	112µM	·	?	·	–
COc1ccc(-c2cc(N3CCC(NC(=O)Cc4ccsc4)CC3)n[nH]2)cc1	?	–	?	–	–
O=C([C@@H]1C[C@H](F)CN1C(=O)Nc1cccc(C(F)(F)F)c1)N1CCc2ccccc2C1	32µM	–	22µM	–	–
CCNC(=O)[C@@H]1C[C@H](NC(=O)c2cccc(-c3ccc(F)cc3)c2)CN1C	?	35.5µM	–	–	–
CC(C)c1nc2c(c(-c3ccc(Cl)cc3)n1)CCN([S+](=O)([O-])c1cccs1)CC2	?	·	–	·	–
O=C(NCc1cccc(F)c1)C1CCCN(Cc2cccc(-c3cccs3)c2)C1 (centres undefined)	?	·	39.8µM	·	·
O=C(c1ccccn1)N1CCCC2(CNc3ncccc3[S+](=O)([O-])N2)C1 (centres undefined)	–	·	–	·	·
O=C(NCc1ccc(F)cc1)c1nc(-c2ccc(Cl)cc2)c2ccccn12	?	–	–	–	–
COCC1CN(C)CC12CCN(C(=O)Cc1ccc(OC)c(Cl)c1)CC2 (centres undefined)	89µM	–	–	–	–
CSc1ccc(-c2cccc(C(=O)NCC(=O)NCc3cccc(C(F)(F)F)c3)c2)cc1	40µM	·	?	·	–
COc1ccc2cc(C(C)C(=O)Oc3ccc(C(N)=S)cc3)ccc2c1 (centres undefined)	·	·	·	·	–
Cc1ccc(CC(=O)NC2CCN(c3cc(-c4cccs4)[nH]n3)C2)cc1 (centres undefined)	?	–	?	–	?
O=C(CCc1ccccc1)Nc1cnc(-c2cccnc2)nc1	?	–	–	–	–
COc1ccc(-c2cnc3n[nH]c(-c4ccc(F)cc4C)c3n2)cn1	50µM	–	50µM	–	–
Cc1cc(Cl)ccc1NC(=O)c1cnc(-c2ccccc2)nc1-c1ccncc1	45µM	–	20µM	?	–
O=C(NCc1ccccc1F)C1CN(C2CCCC2)C(=O)N1 (centres undefined)	–	·	–	·	–

Screening data (PubChem BioAssay)
